Compounds with a hit are over-represented: about 3.5% of the library has one in this group of screens.
FBW7 activator: activators of human E3 ligase FBW7; Q969H0; AlphaScreen FBW7–phospho-cyclin E peptide binding, activator screen; normalized activity (activation), % at 26.1 µM; 0.13% of 650,000 active; AID 1259310; in the data active means normalized activity above about 1.9%;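 further: purified mutant Fbw7 with reduced substrate affinity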
TEAD-YAP block: TEAD-YAP interaction inhibition | inhibition, % at 9.12 µM | HEK-TIYL cells, TEAD-Gal4/YAP UAS-luciferase luminescence | 1.4% of 640,000 active | AID 1259422; in the data active means inhibition above about 32%;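 further: 0% = median of test compound wells and 100% = reference inhibitor wells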
MITF primary: inhibitors of human MITF; O75030; AlphaScreen MITF homodimerization, bead proximity signal; inhibition, % at 2.6 µM; 0.91% of 650,000 active; in the data active means inhibition above about 50%;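 further: 0% = vehicle wells with protein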
GPR151 activ: activates the human receptor GPR151. PathHunter beta-arrestin GPR151 cells, luminescence. activation, % at 11.2 µM. 1% of 650,000 active. Q8TDV0; in the data active means activation above about 4.9%;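 further: 0% = median of compound wells and 100% = cells with positive control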
GPR151 conf act: confirmation of human GPR151 activators. shares compounds with GPR151 activ. GPR151 PathHunter beta-arrestin cells, luminescence, 90 min; % of EA-reagent control over plate median. activation, % at 11.2 µM. 6,700 tested, under 10 active. AID 1508609;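 active means mean percent activation across replicates above the confirmation screen cutoff of 4.91%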
GPR119 ag: activates human GPR119 in a GPR151 counter-screen. shares compounds with GPR151 activ. GPR119 PathHunter beta-arrestin cells, luminescence, 90 min; 0 = compound-well median, 100 = enzyme-acceptor control. activation, % at 11.2 µM. 0.3% of 6,700 active;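 active means mean percent activation in the counterscreen above 29.09%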;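 further: counterscreen on off-target GPR119 to flag nonselective hits from the GPR151 activator screen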
* marks the source's active call; other numbers are inactive results; x = not tested or not shown; ! = not active in a repeat.

SMILES	FBW7 activator	TEAD-YAP block	MITF primary	GPR151 activ	GPR151 conf act	GPR119 ag
N#CCOc1ccc2c(=O)c(Oc3ccccc3Cl)coc2c1	0	7	8	5.6*	1	19
CN(CCO)P1(=O)C=C(c2ccccc2)SC(c2ccccc2)=C1	0	-6	3	-1	x	x
Cc1ccc(N2C(=O)c3ccc(C(=O)N4CCCCC4C)cc3C2=O)cc1 (stereo not drawn)	0	3	15	5.0*	0	11
CC(=O)C1=C(C)NC(SCC(N)=O)=C(C#N)C1c1cccc([N+](=O)[O-])c1 (stereo not drawn)	0	0	13	9.3*	2	8
N#Cc1ccc(COC(=O)c2ccccn2)cc1	0	7	28	5.0*	0	-5
COc1ccc(Cc2nnc(SCC(=O)Nc3ccccc3)n2-n2cccc2)cc1	0	5	14	-1	x	x
COC(=O)NC(C)c1nc2ccccc2n1CCOc1cccc(OC)c1 (stereo not drawn)	1	4	15	-2	x	x
COc1ccc(Cn2nccc2N)cc1OC	0	-2	2	14*	2	7
Cc1noc(C)c1-c1nc(NCCOc2ccccc2)c2ncn(C3CCCCC3)c2n1	0	2	-3	-1	x	x
CCOC(=O)c1[nH]c(C)c(/C(C)=N\Nc2ccc([N+](=O)[O-])cc2[N+](=O)[O-])c1C	0	-4	-1	0	x	x
COc1cccc2ccc(CN3CCN(C4CCN(C(C)C)CC4)C(CCO)C3)nc12 (stereo not drawn)	0	-3	-2	9.0*	-1	-2
N#C/C(=C/c1ccc(F)cc1)c1ccc(C#N)cc1	0	-8	10	8.3*	0	1
COc1cccc(S(=O)(=O)NCc2ccccn2)c1	0	10	9	-2	x	x
COC(CN1C(=O)C(=O)/C(=C(/O)c2ccccc2)C1c1cccnc1)OC (stereo not drawn)	0	4	0	5.9*	1	4
Cc1nc2c(c(=O)[nH]1)CN(C(=O)C1(c3cccc(F)c3)CCCC1)CC2	0	3	0	6.5*	0	5
CCOC(=O)C1CCN(Cc2ccc(OC)cc2OC)CC1	0	6	24	2	x	x
CCN1/C(=C/C=C/c2oc3ccc(Cl)cc3[n+]2CC)Oc2ccc(Cl)cc21	0	6	1	0	x	x
N#Cc1ccc(NC(=O)COC(=O)CCC(=O)c2ccc3c(c2)OCCO3)cc1	0	-3	-2	11*	6.8*	10
COCCNC(=O)c1ccc(CNC(=O)c2ccc3c(c2)OCO3)cc1	0	-8	9	-1	x	x
Cc1ccc(S(=O)(=O)/N=c2\sc(C3=c4ccccc4=NC3=O)c(O)n2C)cc1	0	13	5	6.8*	0	-1
CN(C)CCNC(=O)C(=O)Nc1ccccc1	0	-17	8	8.4*	-1	-16
Cc1nc(N2CCC(C(N)=O)CC2)c2c(-c3cccs3)csc2n1	0	0	9	5.4*	0	5
CCOP(=O)(OCC)c1nc(-c2cccc3ccccc23)oc1NCc1ccco1	0	-8	-2	5.3*	0	-13
O=C(O)c1c(Cl)nc(Cl)c([N+](=O)[O-])c1Cl	0	15	6	0	x	x
Cc1ccc(C)c(N2CCN(C(=O)CCc3nc(-c4ccccc4F)no3)CC2)c1	0	-3	-2	5.5*	1	9
SMILES	FBW7 activator	TEAD-YAP block	MITF primary	GPR151 activ	GPR151 conf act	GPR119 ag
CCN(CC)CCOC(=O)c1ccc(NC(=O)c2cccs2)cc1Cl	0	-3	8	-4	x	x
CN1CCN(C(=O)c2ccc(-c3nc(NCc4cccc(C(F)(F)F)c4)c4ncn(C5CCCCC5)c4n3)cc2)CC1	0	6	-1	5.0*	0	-21
O=C1CCCc2nc(N3CCN(Cc4ccccc4)CC3)ncc21	0	-6	14	6.9*	0	8
C=CCN1C(=O)S/C(=C/c2cc([N+](=O)[O-])ccc2Cl)C1=O	-1	5	-9	-1	x	x
COc1ccc(C2=C/C(=C/c3ccccc3F)C(=O)O2)cc1OC	0	7	-4	0	x	x
Cc1nnc(SCc2ccc(Cl)cc2)nc1/C=C/N(C)C	0	8	12	0	x	x
CCOC(=O)CSc1nc2cc(C(=O)NCc3cccc(Cl)c3)ccc2c(=O)n1CCc1ccccc1	0	-1	-13	1	x	x
CCCCN(C)S(=O)(=O)c1ccc(C(=O)Nc2ccc3sc(C)nc3c2)cc1	0	61*	27	5.2*	0	13
COCc1nnn(-c2nonc2N)c1C(=O)NNC(=O)c1ccccc1Br	0	9	6	10*	1	8
c1ccc(-n2nnnc2NCC2(N3CCOCC3)CCCCC2)cc1	0	-1	9	-3	x	x
COc1cccc(CC(=O)Nc2nc3ccccc3[nH]2)c1	0	-5	4	5.6*	0	-6
CC(C(=O)Nc1cccc(C(F)(F)F)c1)N(c1ccc(Cl)cc1)S(C)(=O)=O (stereo not drawn)	0	-4	-12	6.8*	0	0
NC(=O)c1ccccc1NC(=O)/C=C/c1ccccc1	0	-33	1	7.7*	-1	-12
COc1ccc(-c2cc3nc4c(c(NCCN)n3n2)CCC4)cc1OC	0	-23	11	0	x	x
COc1ccc(CCNc2nc(-c3ccc(C(=O)NC4CC4)cc3)nc3c2ncn3-c2ccccc2)cc1	0	4	16	-2	x	x
O=C(CSc1nc2sc3c(c2c(=O)n1-c1cccc2ccccc12)CCCC3)N1CCOCC1	0	-6	0	2	x	x
O=C(c1ccco1)N1CCc2ccc(NC(=O)C3(c4ccccc4)CCOCC3)cc21	0	-4	-9	8.4*	0	-5
CC1=CC(C)(C)N(C(=O)Cc2ccc(F)cc2)c2cc(C(c3ccccc3)(c3ccccc3)c3ccccc3)ccc21	0	9	-14	0	x	x
CC1(C)NC(=O)N(CCOCCOc2ccc3ccccc3c2Br)C1=O	0	-32	-5	5.5*	0	-10
CN1CCN(c2ccc(-c3nc(NCc4cccc(C(F)(F)F)c4)c4ncn(C5CCCCC5)c4n3)cc2)CC1	0	12	12	-1	x	x
CCOc1ccc(NC(=O)c2ccc(C(=O)Nc3ccc(OCC)cc3)cc2)cc1	0	-6	8	3	x	x
Cc1ccc(CN2CCN(Cc3cccc4nccnc34)CC2CCO)cc1 (stereo not drawn)	0	-5	-1	6.7*	0	-13
COc1ccc(NS(=O)(=O)c2cc3c(cc2C)N(C)CCO3)c(OC)c1	0	7	12	7.3*	1	2

From PubChem
